Bioassay records deposited in PubChem by National Center for Advancing Translational Sciences (NCATS).
A selection: hits, their analogues and other compounds. The true share with any hit is near 1.2%.
hERG WT inh = KCNH2 (human, wildtype) channel inhibition. U2OS, BacMam KCNH2, thallium flux FluxOr; stronger effect = lower value. activity change, % at 1.84 µM. 0.37% of 340,000 active. Q12809;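 active = maximum activity change below -70%; inconclusive = maximum activity change between -70% and -50%; inactive = maximum activity change above -50%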
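U2OS cells transduced with wild-type KCNH2 virus are loaded with FluxOr dye for 45 min, and thallium flux is measured in kinetic reads before and after stimulation buffer. Rate constants are normalized to DMSO controls.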
TRPV1 PAM = enhances activation of the human vanilloid receptor TRPV1; Q8NER1; TRPV1-expressing cells, Fluo-8 calcium influx, capsaicin EC20 potentiation; potentiation, % at 8.33 µM; 0.02% of 320,000 active; in the data active = potentiation above about 80%; inconclusive = between about 30% and that limit
Target sequence (Q8NER1 whole entry, looked up): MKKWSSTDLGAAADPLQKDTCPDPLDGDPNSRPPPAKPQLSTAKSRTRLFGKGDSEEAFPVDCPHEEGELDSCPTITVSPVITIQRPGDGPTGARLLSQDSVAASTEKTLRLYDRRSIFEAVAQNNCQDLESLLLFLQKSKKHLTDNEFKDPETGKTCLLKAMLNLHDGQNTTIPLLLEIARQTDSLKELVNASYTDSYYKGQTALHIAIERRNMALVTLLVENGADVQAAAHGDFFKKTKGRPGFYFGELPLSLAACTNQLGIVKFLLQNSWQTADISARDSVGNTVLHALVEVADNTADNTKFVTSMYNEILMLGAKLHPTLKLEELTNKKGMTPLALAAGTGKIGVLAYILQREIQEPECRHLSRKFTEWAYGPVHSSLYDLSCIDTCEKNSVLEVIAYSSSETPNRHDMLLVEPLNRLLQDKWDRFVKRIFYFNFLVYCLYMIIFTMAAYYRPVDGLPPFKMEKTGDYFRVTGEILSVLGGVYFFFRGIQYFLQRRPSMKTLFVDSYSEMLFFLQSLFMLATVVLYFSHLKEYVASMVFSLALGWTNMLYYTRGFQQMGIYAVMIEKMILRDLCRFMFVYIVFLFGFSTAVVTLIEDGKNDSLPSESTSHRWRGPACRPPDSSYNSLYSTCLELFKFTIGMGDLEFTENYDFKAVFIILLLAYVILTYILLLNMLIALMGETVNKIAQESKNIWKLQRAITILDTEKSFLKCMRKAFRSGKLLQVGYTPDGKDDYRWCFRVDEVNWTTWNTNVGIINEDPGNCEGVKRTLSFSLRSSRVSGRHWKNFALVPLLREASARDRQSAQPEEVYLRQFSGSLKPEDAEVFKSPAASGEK
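Cells expressing TRPV1 were dye-loaded with Fluo-8 and read kinetically: 10 s baseline, 3 min after compound (agonist portion), then 2 min after EC20 capsaicin (allosteric enhancer portion). Calcium-bound dye fluorescence at 480/520 nm.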
TRPV1 ag = activates the human vanilloid receptor TRPV1. activation, % at 8.33 µM. 0.19% of 320,000 active. TRPV1-expressing cells, Fluo-8 calcium influx, agonist mode; in the data active = activation above about 80%; inconclusive = between about 30% and that limit
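TRPV1-expressing cells were cultured overnight at 35.5C and loaded with Fluo-8 calcium dye for 40 to 90 min at room temperature. After a 10 s baseline, compound was added and calcium influx was read kinetically for 3 min (ex 480/em 520 nm).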
KCNH2 3.1 block = blocks the human KCNH2 3.1 channel isoform; U2OS KCNH2 3.1, thallium flux FluxOr; stronger effect = lower value; activity change, % (tested at about 1.8 µM); 0.95% of 340,000 active; AID 720553;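 active = maximum activity change below -70%; inconclusive = maximum activity change from -70% to -50%; inactive = maximum activity change above -50%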;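 also: thallium influx rate constant from kinetic fluorescence after stimulation buffer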
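Channel expression came from 3.1 mutant virus (1.77 x 10^8 /mL) applied to suspended U2OS cells for 4 h. Flux was tracked with FluxOr dye plus Red40 quencher, and kinetic rate constants normalized to controls.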
Of the large screens only hits and unclear results are named; the others gave an inactive call.

COCCn1nnnc1C(c1ccc(C)cc1)N1CCN(Cc2ccc3c(c2)OCO3)CC1 (stereo unspecified)	none
O=C(NCC1CCCN1S(=O)(=O)c1cccs1)c1c(F)cccc1F (stereo unspecified)	none
Cc1c(C(=O)Nc2cccc([N+](=O)[O-])c2)cnn1-c1ccccc1	TRPV1 ag 103
C#CC[N+]1(CC#Cc2ccccc2)CCCC1	none
COc1ccc(-c2nnc(C3CCN(S(=O)(=O)c4ccccc4)CC3)o2)cc1	none
Cc1c(NC(=O)COc2cccc3c2OC(C)(C)C3)c(=O)n(-c2ccccc2)n1C	KCNH2 3.1 block -107
COc1ccc(Nc2nc(NCc3ccco3)nc(N3CCOCC3)n2)cc1	TRPV1 ag 86
S=c1nc(-c2ccccc2)[nH]c2ccc(Br)cc12	hERG WT inh -73.4
Cc1ccc(/C=N/N2CCN(c3ccccc3)CC2)cc1	none
CSC(=NC#N)N1CCN(c2ccc([N+](=O)[O-])cc2)CC1	KCNH2 3.1 block -78.5
OCC1(Cc2ccc(Cl)cc2)CCN(Cc2ccccc2F)CC1	KCNH2 3.1 block inconclusive
NC(=O)C1=CC2C3C=CC2(O)C(=O)OC3O1 (stereo unspecified)	none (no result: TRPV1 PAM, TRPV1 ag)
Cc1ccc(C(=O)c2c3ccc(C(F)(F)F)cc3[n+]([O-])n2CCCN)cc1	KCNH2 3.1 block -84.7
COc1ccc(CN(C)CC(=O)c2c(N)n(Cc3ccccc3)c(=O)n(C)c2=O)c(OC)c1	KCNH2 3.1 block inconclusive
CCOC(=O)[C@H]1[C@H]2COc3ccc(Cl)cc3[C@@H]2N2C(=O)c3cc(F)ccc3NC(=O)[C@@]12C	TRPV1 ag inconclusive
CCOC(=O)[C@H]1[C@H]2COc3ccc(OC)cc3[C@@H]2N2C(=O)c3cc(C)ccc3NC(=O)[C@@]12C	TRPV1 ag 99
COCc1c(C(=O)OCc2nc3ccsc3c(=O)[nH]2)oc2ccccc12	none
Nc1ncc(CCN2CCOCC2)c(-c2ccc(F)cc2)n1	hERG WT inh -121
COc1ccc([C@H]2C[C@H](O)[C@@H](n3cc(COC(=O)c4ccccc4)nn3)CN2CC2CCCCC2)cc1	none (no result: TRPV1 PAM, TRPV1 ag)
O=C(C1CCN(CCCc2ccccc2)CC1)N(CCc1ccccc1)Cc1ccccc1	hERG WT inh -89, KCNH2 3.1 block -110
O=c1c2ccccc2[nH]c(=S)n1CCCN1CCN(c2ccccc2F)CC1	hERG WT inh -70
CCN(Cc1ccccc1)C(=O)C1CCN(Cc2ccc(SC)cc2)CC1	hERG WT inh -114, KCNH2 3.1 block -94
CC(C)c1c(O)ccc2c1CC[C@H]1C(C)(C)CCC[C@]21C	none (no result: TRPV1 PAM, TRPV1 ag)
COc1cccc(OC)c1OCCCN1CCC(Cc2ccccc2)CC1	KCNH2 3.1 block -70
COc1ccc(/C=C/C(=O)N[C@H](C(=O)O)C(C)C)cc1	none
CC(=O)OCCn1c2nc(=O)[nH]c(=O)c-2nc2cc(C)c(C)cc21	TRPV1 ag 122
COc1cccc(-c2noc(C3CCCN(C(=O)CC(C)(C)C)C3)n2)c1 (stereo unspecified)	hERG WT inh -87
O=C(Cc1ccccc1)Nc1ccccc1N1CCN(c2ccccc2)CC1	TRPV1 ag inconclusive, KCNH2 3.1 block -70.3
O=[N+]([O-])c1ccc(OCCN2CCNCC2)cc1	KCNH2 3.1 block -74
O[C@@H]1CN(Cc2cccs2)[C@@H](c2ccc(Cl)cc2)C[C@H]1n1cc(C2CC2)nn1	none (no result: TRPV1 PAM, TRPV1 ag)
COc1ccc(N2CCN(CCNC(=O)Nc3ccc(Cl)cc3)CC2)cc1	KCNH2 3.1 block -70
O=C(NC1CC1)C1=NOC(CNc2ncc(C(F)(F)F)cc2Cl)C1 (stereo unspecified)	TRPV1 ag 80
COC(=O)c1c(NC(=O)Cn2nc(C(F)F)cc2C(F)F)sc(C)c1C	KCNH2 3.1 block -75.5
CN(C)/C=C1\C=C2C(=O)c3ccccc3N2C1=O	TRPV1 ag 93
CS(=O)(=O)N1CCC(C(=O)Nc2ccc(Cl)cc2Cl)CC1	KCNH2 3.1 block -70.7 (no result: TRPV1 PAM, TRPV1 ag)
CCN1C(=NCCc2ccc(Br)cc2)N[C@@H](c2ccccc2)[C@H](C(=O)OC)[C@H]1C	KCNH2 3.1 block -79
COc1ccccc1NC(=O)CCC(=O)OCc1ccc([N+](=O)[O-])cc1	none
COC(=O)c1cc(S(=O)(=O)N(C)C2CCCCC2)cn1C	none
C/C(=N\NC(=O)CN(c1ccc(Oc2ccccc2)cc1)S(C)(=O)=O)C(C)(C)C	none (no result: hERG WT inh)
COc1ccc(CC(=O)N/N=C(\C)CC(=O)Nc2ccc(N(C)C)cc2)cc1	none
CSc1ccccc1NC(=O)CN(C)CC(=O)Nc1cc(C)ccc1C	KCNH2 3.1 block -76
COc1ccc2cc(C3CC(c4ccco4)=NN3S(=O)(=O)c3ccccc3)c(Cl)nc2c1 (stereo unspecified)	KCNH2 3.1 block -83
Cc1ccccc1C(=O)NC(CC(C)C)C(=O)NN1C(=O)c2ccccc2C1=O (stereo unspecified)	none
CN(CC(=O)NCCCN1CCOCC1)S(=O)(=O)c1ccc(F)cc1	none
CCCCOc1ccc(C(=O)N/C(=C\c2ccc(OC)cc2)C(=O)OCc2ccco2)cc1	none
CCN1C(=NCCc2ccc([N+](=O)[O-])cc2)N[C@@H](c2ccccc2)[C@H](C(=O)OC)[C@H]1C	KCNH2 3.1 block -93
CCOc1cccc2cc(C(=O)NCc3ccc(C)cc3)c(=N)oc12	KCNH2 3.1 block -208
COc1ccc(CCNC(=O)C2CC(=O)N(C3CCCCCCC3)C2)cc1OC (stereo unspecified)	KCNH2 3.1 block -201
O=C(N/N=C/c1cc(Cl)ccc1O)C(=O)Nc1ccccc1OC(F)(F)C(F)F	TRPV1 ag inconclusive
CC(C)(C)c1ccc(/C=C/C(=O)N2CCc3ccccc3C2)cc1	TRPV1 ag inconclusive
Cc1nn(CC(=O)NCCCN2CCC(Cc3ccccc3)CC2)c(=O)c2cc(-c3ccccc3)nn12	hERG WT inh -86.6, KCNH2 3.1 block -103.0
Cc1ccc(NC(=O)CSc2ccc(C(N)=O)cc2[N+](=O)[O-])cc1C	KCNH2 3.1 block -78
O=C(Nc1ccccc1N1CCN(C(=O)c2ccc(Cl)cc2)CC1)c1ccc2c(c1)OCO2	KCNH2 3.1 block -82
N=c1c2c(n(Cc3ccc(Br)cc3)c3c1CCC3)CCCC2	KCNH2 3.1 block -78
CCOC(=O)c1c(NC(=O)c2nn(CC)cc2Br)sc(C)c1C	KCNH2 3.1 block -72
COc1ccc(Br)cc1C1NC(c2ccc3c(c2)OCO3)=CC(c2cc(Cl)ccc2O)N1 (stereo unspecified)	none (no result: hERG WT inh, KCNH2 3.1 block)
Oc1ccccc1C1C=C(c2ccc3c(c2)OCO3)NC(c2c(F)cccc2Cl)N1 (stereo unspecified)	none (no result: hERG WT inh, KCNH2 3.1 block)
O=C(Cn1nnc(-c2ccc(OCc3ccccc3F)cc2)n1)N1CCOCC1	KCNH2 3.1 block -90
O=C(CNCc1ccc(Cl)cc1)Nc1cc(S(=O)(=O)N2CCCC2)ccc1Cl	none (no result: TRPV1 PAM, TRPV1 ag)
CCOC(=O)c1cnc2ccc(Br)cc2c1NCCCN1CCOCC1	none
N#Cc1c(N2CCN(C(=O)c3ccccc3)CC2)nc(-c2ccccc2)c2c1CCCC2	none
CC(OC(=O)[C@@H](NC(=O)OCc1ccccc1)C(C)C)C(=O)Nc1ccc(N2CCOCC2)cc1 (stereo partly specified)	none (no result: TRPV1 PAM, TRPV1 ag)
COc1ccc(-c2csc(N(CCCN(C)C)C(=O)c3ccc(OC)c(OC)c3)n2)cc1	none (no result: TRPV1 PAM, TRPV1 ag)
CCOC(=O)N1CCN(C(=S)NC(=O)c2ccnn2C)CC1	none
Cc1ccc(-n2nc3c(=O)n(CCCC(=O)NC4CCC(C)CC4)nc(C)c3c2C)cc1 (stereo unspecified)	none
CCCCNC(=O)COC(=O)c1ccccc1F	hERG WT inh -130.6
CCOC(=O)c1ccc(NC(=O)c2cc3c(s2)CCC3)cc1	TRPV1 ag 106
